Our source for the outcome and AC50 values is PubChem BioAssay (EPA / NIEHS).

As a reminder, the AC50 is the concentration giving half of the maximal activity seen.

Assay [1] can be described thus: ATG_M_32_CIS: Attagene CIS-FACTORIAL HepG2 Assay for M32 Transcription Factor (Internal Marker) (AID 2282949).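 Further: background control marker of the multiplexed CIS panel rather than a real target.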 The following applies: HepG2 Attagene cis-factorial M32 reporter, mRNA; actives raise or lower the signal. Put shortly:
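Following 24 h chemical exposure of HepG2 cells transiently expressing cis-promoter reporter constructs, reporter transcript levels were determined by RT-PCR with fluorescent labelling and capillary electrophoresis, then fitted bidirectionally against DMSO.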

The nature of assay [2]: ATG_M_06_CIS: Attagene CIS-FACTORIAL HepG2 Assay for M06 Transcription Factor (Internal Marker) (AID 2282950). The following applies: HepG2 Attagene CIS-FACTORIAL M06 internal marker reporter; actives raise or lower the signal. In outline:
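Internal background marker within multiplexed cis-reporter HepG2 system. Cells transiently transfected, dosed 24 h; reporter mRNA measured by RT-PCR, HpaI digestion and capillary electrophoresis. Bidirectional fit relative to DMSO.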

In assay [3] the target is Hypoxia-inducible factor 1-alpha (Homo sapiens) (UniProt Q16665). In words: ATG_HIF1a_CIS: Attagene CIS-FACTORIAL HepG2 Assay for human Hypoxia Inducible Factor 1 (HIF1A) (AID 2282951). The note with it: HepG2 Attagene cis-factorial HIF1a reporter transcription; actives raise or lower the signal. In outline: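 Measures endogenous transcription-factor activity through cis-regulated reporter mRNA in HepG2. Cells dosed 24 h; transcripts quantified by RT-PCR with 6-FAM-labelled products separated by capillary electrophoresis; DMSO serves as negative control.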

Assay [4] addresses Hepatocyte nuclear factor 6 (Homo sapiens) (UniProt Q9UBC0). Put plainly: ATG_HNF6_CIS: Attagene CIS-FACTORIAL HepG2 Assay for human Hepatocyte Nuclear Factor 6 (HNF6) (AID 2282952). The note with it: HepG2 Attagene cis-factorial HNF6 reporter transcription; actives raise or lower the signal. In outline: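 HepG2, transient MRTU transfection (cis promoters); 24 h chemical exposure; total RNA → oligo(dT) RT → PCR → 6-FAM labelling → HpaI cut → CE; bidirectional fit vs DMSO.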

In assay [5] the target is Heat shock factor protein 1 (Homo sapiens) (UniProt Q00613). Put plainly: ATG_HSE_CIS: Attagene CIS-FACTORIAL HepG2 Assay for human Heat Shock Transcription Factor 1 (HSE) (AID 2282953). The following applies: HepG2 HSE cis-reporter, Attagene RNA transcription; actives raise or lower the signal. In outline: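 HepG2 cells transfected with cis-promoter reporter units sensing endogenous transcription factor activity; reporter mRNA quantified 24 h post-dose by RT-PCR and capillary electrophoresis of 6-FAM-labelled products. Bidirectional fitting against DMSO.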

Assay [6] can be described thus: ATG_MRE_CIS: Attagene CIS-FACTORIAL HepG2 Assay for human Metal Responsive Element (MRE) (AID 2282954). The following applies: HepG2 MRE cis-reporter transcription, Attagene multiplex; actives raise or lower the signal. Put shortly:
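HepG2 cells transiently transfected with multiple cis-element reporter units measure endogenous MTF1-driven transcription. After 24 h compound exposure, reporter mRNA is quantified by RT-PCR with 6-FAM labelling, HpaI digestion and capillary electrophoresis; bidirectional fits versus DMSO.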

Assay [7] in a line: ATG_PBREM_CIS: Attagene CIS-FACTORIAL HepG2 Assay for human Phenobarbital-responsive Enhancer Module (PBREM) (AID 2282955). The following applies: HepG2 PBREM cis-reporter, Attagene multiplexed transcription; actives raise or lower the signal. In outline:
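Fluorescence of labelled reporter cDNA fragments, resolved by capillary electrophoresis, gives mRNA induction in transfected HepG2 cells treated for 24 h; DMSO serves as negative control and baseline.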

For assay [8], the target named is Paired box protein Pax-6 (Homo sapiens) (UniProt P26367). Put plainly: ATG_Pax6_CIS: Attagene CIS-FACTORIAL HepG2 Assay for human Paired Box 6 (PAX6) (AID 2282956). The following applies: HepG2 CIS-FACTORIAL PAX6 reporter transcription, RNA readout; actives raise or lower the signal. In outline: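 After twenty-four hours of chemical exposure, transfected HepG2 cells are harvested for RNA. Cis-promoter reporter transcripts are amplified, fluorescently labelled and sized by capillary electrophoresis, with gain and loss of signal scored against DMSO.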

Assay [9] in a line: ATG_PXRE_CIS: Attagene CIS-FACTORIAL HepG2 Assay for human Pregnane X Receptor Element (PXRE) (AID 2282957). The following applies: HepG2 Attagene CIS-FACTORIAL PXRE reporter, mRNA; actives raise or lower the signal. In outline:
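Transfect HepG2 with MRTUs (cis promoter elements); dose chemical, incubate 24 h; isolate RNA, RT with oligo(dT), PCR, 6-FAM label, HpaI cut, CE. Gain/loss fit vs DMSO.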

Assay [10] is described as follows: ATG_PPRE_CIS: Attagene CIS-FACTORIAL HepG2 Assay for human Peroxisome Proliferator-activated Response Element (PPRE) (AID 2282958). The following applies: HepG2 PPRE cis-element reporter, Attagene transcription factor profiling; actives raise or lower the signal. In outline: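 Cells are first transfected transiently with the multiplexed reporter library, then dosed for 24 h. Total RNA is reverse-transcribed, amplified, fluorescently end-labeled and HpaI-cut before capillary electrophoresis; activity is fitted bidirectionally against DMSO controls.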

Assay [11] is described as follows: ATG_RORE_CIS: Attagene CIS-FACTORIAL HepG2 Assay for human RAR-related Orphan Receptor Element (RORE) (AID 2282959). The following applies: HepG2 Attagene cis-factorial RORE reporter, mRNA; actives raise or lower the signal. Put shortly:
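Cells were HepG2 carrying transfected cis-regulated reporter constructs, dosed for 24 hours. Total RNA was reverse-transcribed and reporter cDNA amplified, fluorescently labeled and sized by capillary electrophoresis. Activity was fitted bidirectionally relative to DMSO.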

Assay [12] can be described thus: ATG_Sox_CIS: Attagene CIS-FACTORIAL HepG2 Assay for human SRY-box transcription factor (SOX) (AID 2282960). The following applies: HepG2 Attagene cis-factorial SOX reporter, mRNA; actives raise or lower the signal. In outline:
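Transient MRTU transfection of HepG2; 24 h compound incubation; TriZol RNA, oligo(dT) RT, PCR, 6-FAM primer extension, HpaI cut, CE. Bidirectional fit, DMSO = baseline.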

The target in assay [13] is Transcription factor Sp1 (Homo sapiens) (UniProt P08047). Put plainly: ATG_Sp1_CIS: Attagene CIS-FACTORIAL HepG2 Assay for human Specificity Protein 1 (Sp1) (AID 2282961). The following applies: HepG2 Sp1 cis-reporter transcription, actives raise or lower the signal. Put shortly: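 Endogenous Sp1 activity was gauged in human liver HepG2 cells bearing transfected reporter units under a cis-regulating promoter. After 24 h dosing, reporter mRNA was quantified by RT-PCR with capillary electrophoresis, and activity fitted bidirectionally versus DMSO.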

Assay [14] is described as follows: ATG_SREBP_CIS: Attagene CIS-FACTORIAL HepG2 Assay for human Sterol Regulatory Element Binding (SREBP) (AID 2282962). The following applies: HepG2 Attagene cis-factorial SREBP reporter, mRNA; actives raise or lower the signal. Put shortly:
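Twenty-four hours after chemical dosing of transfected HepG2 cultures, reporter RNA was converted to cDNA, amplified, end-labelled with 6-FAM and resolved by capillary electrophoresis. Responses were fitted relative to DMSO.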

Assay [15] has as its target Signal transducer and activator of transcription 3 (Homo sapiens) (UniProt P40763). In words: ATG_STAT3_CIS: Attagene CIS-FACTORIAL HepG2 Assay for human Signal Transducer and Activator of Transcription 3 (STAT3) (AID 2282963). The note with it: HepG2, Attagene cis-factorial STAT3 reporter transcription; actives raise or lower the signal. Put shortly: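 HepG2 cells transiently transfected with cis-element-driven multiple reporter transcription units; after 24 h chemical exposure, reporter mRNA measured by RT-PCR, 6-FAM primer-extension labelling, HpaI digestion and capillary electrophoresis. Bidirectional fitting versus DMSO baseline.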

A short description of assay [16]: ATG_TA_CIS: Attagene CIS-FACTORIAL HepG2 Assay for human TA Basal Promoter (AID 2282964). The following applies: HepG2 Attagene CIS-factorial TA basal promoter reporter; actives raise or lower the signal. Put shortly: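 HepG2 cells transiently transfected with multiple reporter units under cis promoter elements, reporting endogenous transcription factor activity; this endpoint tracks the TA basal promoter as background control. Reporter mRNA after 24 h dosing measured by RT-PCR/capillary electrophoresis; bidirectional fits versus DMSO.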

Assay [17] can be described thus: ATG_TCF_b_cat_CIS: Attagene CIS-FACTORIAL HepG2 Assay for human T-Cell-Factor with beta-catenin (TCF/b-cat) (AID 2282965). The following applies: HepG2 TCF/beta-catenin cis-reporter transcription, actives raise or lower the signal. Put shortly: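 Using capillary electrophoresis as the read-out, labelled reporter cDNA fragments from transiently transfected HepG2 were sized and quantified. Exposure lasted 24 hours; activity in either direction was referenced to DMSO.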

A short description of assay [18]: ATG_TAL_CIS: Attagene CIS-FACTORIAL HepG2 Assay for human TAL Basal Promoter (AID 2282966).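 Further: background control endpoint measuring basal TAL promoter reporter mRNA not a specific factor.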 The following applies: HepG2 Attagene cis-factorial TAL promoter reporter; actives raise or lower the signal. Put shortly:
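Fluorescence of labelled reporter cDNA fragments, resolved by capillary electrophoresis, gave the readout. Human HepG2 liver cells carried transiently transfected cis-element reporter units and were treated for 24 hours; activity was fitted bidirectionally against DMSO.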

A short description of assay [19]: ATG_TGFb_CIS: Attagene CIS-FACTORIAL HepG2 Assay for human Transforming Growth Factor (TGF) (AID 2282967). The note with it: HepG2 Attagene CIS TGFb reporter, mRNA transcription; actives raise or lower the signal. In outline:
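HepG2 cells transiently transfected with cis-promoter-driven multiple reporter units measure endogenous TF activity; reporter mRNA quantified at 24 h by RT-PCR, FAM labeling, HpaI digestion and capillary electrophoresis. Bidirectional fit vs DMSO.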

The nature of assay [20]: ATG_VDRE_CIS: Attagene CIS-FACTORIAL HepG2 Assay for human Vitamin D Receptor Element (VDRE) (AID 2282968). The note with it: HepG2 VDRE cis-reporter transcription, actives raise or lower the signal. Put shortly: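 HepG2 cells transiently transfected with cis-element reporter units, dosed 24 h; reporter mRNA measured by RT-PCR, 6-FAM labeling, HpaI digestion and capillary electrophoresis. Activity fitted bidirectionally against DMSO baseline.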

Molecules are shown by their SMILES. Active and inactive are the calls of the source. How the source made its calls: active means hit-call score of the fitted dose curve at least 0.9, where 1 is the maximum; inactive means score below 0.9.

Chain of Hepatocyte nuclear factor 6 (Homo sapiens) (Q9UBC0 whole entry, looked up): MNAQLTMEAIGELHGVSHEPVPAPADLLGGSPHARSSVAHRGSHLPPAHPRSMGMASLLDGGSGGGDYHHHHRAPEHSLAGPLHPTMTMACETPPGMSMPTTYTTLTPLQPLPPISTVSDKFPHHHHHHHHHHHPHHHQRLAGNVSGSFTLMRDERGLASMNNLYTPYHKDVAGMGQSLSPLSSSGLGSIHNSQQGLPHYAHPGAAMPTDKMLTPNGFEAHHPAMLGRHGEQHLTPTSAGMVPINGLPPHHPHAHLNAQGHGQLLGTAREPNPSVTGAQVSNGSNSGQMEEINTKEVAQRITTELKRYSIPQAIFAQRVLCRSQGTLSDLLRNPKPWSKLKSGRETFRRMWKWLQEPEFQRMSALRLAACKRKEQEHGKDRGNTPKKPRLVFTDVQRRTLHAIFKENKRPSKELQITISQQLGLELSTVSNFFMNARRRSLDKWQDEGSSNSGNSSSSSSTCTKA
Chain of Signal transducer and activator of transcription 3 (Homo sapiens) (P40763 whole entry, looked up): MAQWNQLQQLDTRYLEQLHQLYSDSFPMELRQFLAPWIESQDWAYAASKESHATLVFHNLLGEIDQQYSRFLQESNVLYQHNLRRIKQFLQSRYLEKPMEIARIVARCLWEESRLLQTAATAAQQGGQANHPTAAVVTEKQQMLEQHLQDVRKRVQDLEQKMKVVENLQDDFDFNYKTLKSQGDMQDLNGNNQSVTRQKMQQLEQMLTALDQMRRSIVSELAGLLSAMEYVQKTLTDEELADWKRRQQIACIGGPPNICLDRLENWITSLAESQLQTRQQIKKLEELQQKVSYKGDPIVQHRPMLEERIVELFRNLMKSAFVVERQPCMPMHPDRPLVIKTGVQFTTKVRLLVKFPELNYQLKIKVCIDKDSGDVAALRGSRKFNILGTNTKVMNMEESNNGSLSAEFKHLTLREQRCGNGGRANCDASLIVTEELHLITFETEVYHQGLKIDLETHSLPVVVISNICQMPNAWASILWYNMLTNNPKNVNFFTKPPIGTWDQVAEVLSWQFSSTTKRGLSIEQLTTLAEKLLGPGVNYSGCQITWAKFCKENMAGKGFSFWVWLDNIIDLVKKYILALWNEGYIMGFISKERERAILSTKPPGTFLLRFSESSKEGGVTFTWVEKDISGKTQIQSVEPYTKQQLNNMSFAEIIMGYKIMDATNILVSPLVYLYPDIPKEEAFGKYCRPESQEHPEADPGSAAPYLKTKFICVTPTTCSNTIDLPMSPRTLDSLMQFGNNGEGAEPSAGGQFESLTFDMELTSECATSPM
Chain of Heat shock factor protein 1 (Homo sapiens) (Q00613 whole entry, looked up): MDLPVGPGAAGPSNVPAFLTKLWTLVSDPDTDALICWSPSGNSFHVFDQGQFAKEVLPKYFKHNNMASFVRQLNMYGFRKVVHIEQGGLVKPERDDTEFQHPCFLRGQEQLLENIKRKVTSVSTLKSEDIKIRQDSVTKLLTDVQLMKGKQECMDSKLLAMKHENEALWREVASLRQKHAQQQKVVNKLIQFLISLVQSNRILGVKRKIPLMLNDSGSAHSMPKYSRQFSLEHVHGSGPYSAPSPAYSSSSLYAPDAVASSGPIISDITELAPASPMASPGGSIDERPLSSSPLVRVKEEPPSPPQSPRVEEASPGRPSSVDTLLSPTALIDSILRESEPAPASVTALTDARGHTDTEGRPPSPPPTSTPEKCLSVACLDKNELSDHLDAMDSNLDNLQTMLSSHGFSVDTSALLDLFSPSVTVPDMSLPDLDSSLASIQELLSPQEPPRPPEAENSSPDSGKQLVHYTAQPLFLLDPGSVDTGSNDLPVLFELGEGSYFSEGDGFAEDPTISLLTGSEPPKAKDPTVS
Chain of Hypoxia-inducible factor 1-alpha (Homo sapiens) (Q16665 whole entry, looked up): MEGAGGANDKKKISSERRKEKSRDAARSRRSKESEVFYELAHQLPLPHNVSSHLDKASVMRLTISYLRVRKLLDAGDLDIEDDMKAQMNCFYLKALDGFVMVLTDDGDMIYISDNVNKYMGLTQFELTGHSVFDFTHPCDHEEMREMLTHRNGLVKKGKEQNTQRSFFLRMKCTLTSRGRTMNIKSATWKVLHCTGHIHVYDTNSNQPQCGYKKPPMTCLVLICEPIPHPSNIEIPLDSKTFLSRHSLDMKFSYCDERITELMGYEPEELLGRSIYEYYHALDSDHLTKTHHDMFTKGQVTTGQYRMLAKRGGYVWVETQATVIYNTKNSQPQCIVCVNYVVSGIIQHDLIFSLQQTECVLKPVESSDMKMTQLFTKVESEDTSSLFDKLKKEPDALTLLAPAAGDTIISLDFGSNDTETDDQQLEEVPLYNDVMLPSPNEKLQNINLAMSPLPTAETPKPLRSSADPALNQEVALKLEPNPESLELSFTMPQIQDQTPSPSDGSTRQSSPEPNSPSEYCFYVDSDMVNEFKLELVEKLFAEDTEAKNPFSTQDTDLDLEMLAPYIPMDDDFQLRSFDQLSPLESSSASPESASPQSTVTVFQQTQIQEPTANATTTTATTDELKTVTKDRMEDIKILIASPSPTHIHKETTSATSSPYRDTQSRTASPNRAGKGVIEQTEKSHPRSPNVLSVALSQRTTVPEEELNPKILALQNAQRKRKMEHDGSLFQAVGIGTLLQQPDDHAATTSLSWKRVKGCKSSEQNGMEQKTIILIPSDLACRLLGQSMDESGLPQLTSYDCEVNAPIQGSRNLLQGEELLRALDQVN
Chain of Transcription factor Sp1 (Homo sapiens) (P08047 whole entry, looked up): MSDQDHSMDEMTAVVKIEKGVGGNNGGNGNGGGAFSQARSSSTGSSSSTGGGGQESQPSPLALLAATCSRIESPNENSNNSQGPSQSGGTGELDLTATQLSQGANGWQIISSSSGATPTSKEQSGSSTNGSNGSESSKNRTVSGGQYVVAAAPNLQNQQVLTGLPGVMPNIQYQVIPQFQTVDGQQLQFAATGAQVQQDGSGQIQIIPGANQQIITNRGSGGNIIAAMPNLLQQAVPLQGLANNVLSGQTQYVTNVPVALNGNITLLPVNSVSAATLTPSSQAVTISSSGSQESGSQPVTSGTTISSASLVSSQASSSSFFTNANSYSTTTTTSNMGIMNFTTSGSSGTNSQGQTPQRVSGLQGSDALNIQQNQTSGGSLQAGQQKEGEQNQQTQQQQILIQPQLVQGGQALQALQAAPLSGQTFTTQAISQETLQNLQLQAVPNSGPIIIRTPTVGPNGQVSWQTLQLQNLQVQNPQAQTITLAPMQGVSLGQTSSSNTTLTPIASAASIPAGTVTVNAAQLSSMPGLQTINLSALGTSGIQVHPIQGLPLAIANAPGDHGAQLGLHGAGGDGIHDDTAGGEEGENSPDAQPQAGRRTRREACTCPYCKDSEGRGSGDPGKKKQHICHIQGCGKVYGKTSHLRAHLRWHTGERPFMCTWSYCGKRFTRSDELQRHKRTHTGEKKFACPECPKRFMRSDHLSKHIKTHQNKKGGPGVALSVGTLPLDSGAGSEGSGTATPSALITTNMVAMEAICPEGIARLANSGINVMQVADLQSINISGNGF
Chain of Paired box protein Pax-6 (Homo sapiens) (P26367 whole entry, looked up): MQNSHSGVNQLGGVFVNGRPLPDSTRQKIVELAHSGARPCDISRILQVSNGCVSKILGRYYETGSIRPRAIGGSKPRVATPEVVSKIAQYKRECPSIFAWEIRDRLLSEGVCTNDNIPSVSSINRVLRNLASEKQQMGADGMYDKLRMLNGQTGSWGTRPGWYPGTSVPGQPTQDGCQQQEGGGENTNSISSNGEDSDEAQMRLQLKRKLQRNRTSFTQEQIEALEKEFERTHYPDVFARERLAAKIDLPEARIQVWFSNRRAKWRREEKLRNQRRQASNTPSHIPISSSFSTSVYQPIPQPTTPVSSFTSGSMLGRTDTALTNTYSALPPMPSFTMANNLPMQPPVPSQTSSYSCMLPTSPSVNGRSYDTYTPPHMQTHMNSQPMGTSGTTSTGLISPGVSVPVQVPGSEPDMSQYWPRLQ

Regarding `FC1(F)C=CC(F)(F)C1(F)F`, the molecule was called inactive in assay [1], in assay [2], in [3], in assay [4], in assay [5] and in assay [6]. For the same molecule, the result in [7], in [8], in assay [9], in assay [10], in assay [11] and in assay [12] was inactive. For the same molecule, the outcome in assay [13], in assay [14], in assay [15], in assay [16], in assay [17] and in [18] was inactive. The outcome in assay [19] and in assay [20] was inactive.

Turning to `FC(F)=C(F)C(F)(F)C(F)(F)C(F)(F)C(F)F`, the outcome in [1], in assay [2], in assay [3], in [4], in assay [5] and in assay [6] was inactive. Besides, the outcome in assay [7], in assay [8], in [9], in assay [10], in [11] and in assay [12] was inactive. The result in [13], in assay [14], in [15], in assay [16], in assay [17] and in assay [18] was inactive. Besides, the outcome in assay [19] and in assay [20] was inactive.

With `FCOC(C(F)(F)F)C(F)(F)F`, the molecule was classed as inactive in assay [1], in [2], in assay [3], in assay [4], in [5] and in assay [6]. The result in assay [7], in [8], in [9], in [10], in assay [11] and in assay [12] was inactive. The outcome in [13], in assay [14], in assay [15], in [16], in assay [17] and in assay [18] was inactive. The result in [19] and in [20] was inactive.

With `C=Cc1ccc(O)c(OC)c1`, the result in assay [1], in assay [2], in assay [3], in assay [4], in [5] and in assay [6] was inactive. Moreover, the outcome in assay [7], in assay [8], in [11], in assay [12], in assay [13] and in assay [14] was inactive. In addition, the result in [15], in assay [16], in assay [17], in assay [18] and in [19] was inactive. In addition, the AC50 in [9] is 26.6 µM (active); in [10], 13 µM (active); in assay [20], 44.7 µM (active).

As to `COC(=O)C(F)(F)C(F)(F)C(F)(F)C(F)(F)C(F)(F)F`, the molecule was called inactive in [1], in [2], in [3], in [4], in [5] and in assay [6]. Moreover, the result in assay [7], in [8], in assay [9], in [10], in assay [11] and in assay [12] was inactive. For the same molecule, the molecule was called inactive in assay [13], in assay [14], in assay [15], in [16], in [17] and in [18]. Moreover, the result in [19] and in assay [20] was inactive.

Take `COCC1CCC(CO)CC1` (stereo not given): the molecule was classed as inactive in [1], in assay [2], in assay [3], in [4], in assay [5] and in [6]. Also, the result in assay [7], in assay [8], in assay [9], in assay [10], in [11] and in [12] was inactive. In addition, the call in assay [13], in assay [14], in assay [15], in assay [16], in [17] and in [18] was inactive. Moreover, the result in [19] and in assay [20] was inactive.
